Consider 17 compounds from PubChem BioAssay (NCATS).

Molecules are shown by their SMILES. “And” between values parts separate entries of the source, which are not always exact repeats. Equal entries are not always repeated. Inconclusive results are not listed. Values without a mark were called inactive. The source made the active and inactive calls. The call rests on the fitted dose curve; in most records, active means well fitted inhibition curve with a large enough effect; inconclusive means small, poorly fitted or top-dose-only effect; inactive means flat fitted curve, though single readings scatter.

One experiment concerns CRL-7250. Kind of experiment: Cytotoxic Profiling of Annotated Libraries Using Quantitative High-Throughput Screening (AID 1296008). Further: potency means the concentration at half of the fitted maximal effect. On max response: on the % scale 0 is the no-effect control and ±100 the full control effect. Particulars: Five cell lines viability, CellTiter-Glo ATP luminescence, 48-72 h; max response: active compounds read low. Summed up:
(§1)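 Cytotoxicity was measured as CellTiter-Glo ATP luminescence, read after 10 min at room temperature. Compound treatment of the cells lasted 48 or 72 hr at 37 degrees Celsius in a qHTS format.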

A further experiment relates to HEK293. The experiment is described as above. Particulars: Five cell lines viability, CellTiter-Glo ATP luminescence, 48-72 h; max response: active compounds read low. Summed up:
as §1
Background: In ATP-based viability assays light output follows the ATP content of the culture.

The subject of experiment [1] is HaCat. Described as above. The following applies: Five cell lines viability, CellTiter-Glo ATP luminescence, 48-72 h; max response: active compounds read low. Summed up:
as §1

The test system of the next experiment is KB-3-1. Described as above. The following applies: Five cell lines viability, CellTiter-Glo ATP luminescence, 48-72 h; max response: active compounds read low. In a few lines: as §1
In the next experiment the test system is NIH3T3. The experiment is described as above. Particulars: Five cell lines viability, CellTiter-Glo ATP luminescence, 48-72 h; max response: active compounds read low. In a few lines:
as §1

Experiment [2] has as its system HACAT. Kind of experiment: qHTS assay to identify novel small-molecules to repurpose for Merkel cell carcinoma treatment (AID 1296009). Further: potency means the concentration at half of the fitted maximal effect. The following applies: MCC and control cell lines, CellTiter-Glo viability, 72 h; at 44.8 µM (top of the series) unless noted. Summed up:
(§2)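 Cell viability measured by CellTiter-Glo following 72 hr compound treatment at 37 degree celsius, with NPC and MIPE libraries tested in 8- and 11-point concentration series.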

For another experiment, the system named is HEK293T. The description is as above. Particulars: MCC and control cell lines, CellTiter-Glo viability, 72 h; at 44.8 µM (top of the series). In a few lines: as §2
For another experiment, the system named is MCC-13. The experiment is described as above. The following applies: MCC and control cell lines, CellTiter-Glo viability, 72 h; series mostly up to 46 µM. In a few lines:
as §2

For another experiment, the system named is MCC-26. The experiment is described as above. Particulars: MCC and control cell lines, CellTiter-Glo viability, 72 h; series mostly up to 46 µM. Summed up: as §2
The next experiment concerns PC15. Kind of experiment: qHTS profiling for inhibitors of Plasmodium falciparum proliferation (AID 504749).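 Further: 0% = DMSO vehicle and full inhibition = artemisinin control.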 The following applies: P. falciparum in erythrocytes, SYBR Green DNA, 72 h; series mostly up to 28.7 µM. In a few lines: (§3)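 In a 72 h erythrocytic culture (37 C, humidified, 5% CO2) at 2.5% hematocrit and 0.3% starting parasitemia, compounds were tested; SYBR Green I in detergent lysis buffer stained parasite DNA overnight.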
A general note: In qHTS, concentration-response curves come from the screen itself.

Another experiment relates to PC49. Described as above. The following applies: P. falciparum in erythrocytes, SYBR Green DNA, 72 h; series mostly up to 28.7 µM. In a few lines: as §3
Another experiment has as its system SC27B. The description is as above. The following applies: P. falciparum in erythrocytes, SYBR Green DNA, 72 h; series mostly up to 28.7 µM. In a few lines:
as §3
Further: nearly all actives have a fitted effect of over 60% in size.

Consider `CCn1cc(C(=O)O)c(=O)c2ccc(C)nc21`, for which the max response in the experiment on CRL-7250 was 4.8% and -5.54%; in the experiment with KB-3-1, -12% and -6.11%; with NIH3T3, -10.7% and -7.98%. Further, the compound was classed as inactive with HEK293, in the experiment on HaCat [1], in the experiment with HACAT [2] and in the experiment with HEK293T. The Potency entry in the experiment on MCC-13 and in the experiment on MCC-26 was “inactive” in each case.
On to `N#Cc1ccc(NC(=O)Nc2ccccc2Br)c2n[nH]nc12`, for which the max response in the experiment with CRL-7250 was -24.9%; in the experiment with HEK293, -11%; in the experiment on KB-3-1, 1.71%; with NIH3T3 it was 3.86%. The call in the experiment with HaCat [1] and with HACAT [2] was inactive. Further, the Potency entry in the experiment on MCC-13 and with MCC-26 was “inactive” in each case.
As for `O=c1ccn([C@@H]2O[C@H](CO)[C@H](O)[C@H]2O)c(=O)[nH]1`, the values for the max response in the experiment with CRL-7250 and in the experiment with NIH3T3 were -5.18% and -5.13%, respectively. For the same compound, the result in the experiment on HEK293, in the experiment with HaCat [1], in the experiment on KB-3-1, with HACAT [2] and in the experiment with HEK293T was inactive. Besides, the Potency result in the experiment on MCC-13 and in the experiment with MCC-26 was “inactive” throughout.
`CC(C(=O)O)c1ccc(-c2ccccc2)c(F)c1` (centres undefined): the max response is 2.91% in the experiment on CRL-7250; 1.61% with HEK293; -1.08% and -0.207% in the experiment with KB-3-1; -0.252% in the experiment on NIH3T3. For the same compound, the compound was called inactive in the experiment on HaCat [1] and with HACAT [2]. Besides, the Potency entry in the experiment with MCC-13 is “inactive”.
Consider `O=C(Nc1cccc(Br)c1)c1cccc(S(=O)(=O)N2CCCCCC2)c1`, for which the Potency in the experiment on CRL-7250 is 23.1 µM (active); in the experiment on HEK293 it was 13.2 µM (active) and 9.2 µM (active). In addition, the max response with HaCat [1] was 4.06% and -1.39%; in the experiment on NIH3T3 it was -21.3%. The Potency entry in the experiment with MCC-13 and in the experiment on MCC-26 was “inactive” each time.
As to `CN(C)C1CCN(C(=O)c2ccc(NC(=O)Nc3nc(N4CCOCC4)nc(N4CCOCC4)n3)cc2)CC1`, the Potency in the experiment on CRL-7250 was 0.0006 µM (active); with HEK293, 0.142 µM (active); with HaCat [1], 252 nM (active); in the experiment on KB-3-1, 50.2 nM (active); with NIH3T3, 0.0935 µM (active); with MCC-26, 0.833 µM (active).
In the case of `O=C1NC(=O)C(=Cc2ccc3c(c2)OC(F)(F)O3)S1`, the max response in the experiment with CRL-7250 is -15.6%; with HEK293, -24.8%; in the experiment with HaCat [1] it was -0.402%; in the experiment on NIH3T3 it was -19.2%. Also, the Potency result in the experiment with MCC-13 and in the experiment with MCC-26 was “inactive” in each case.
As to `COc1cc(Nc2ncc(F)c(Nc3ccc4c(n3)NC(=O)C(C)(C)O4)n2)cc(OC)c1OC`, the Potency in the experiment on CRL-7250 is 2.31 µM (active); in the experiment on HEK293, 8.33 µM (active); in the experiment with NIH3T3 it was 8.2 µM (active). For the same compound, the results for the max response in the experiment with HaCat [1] and with KB-3-1 were -23.4% and 2.88%, respectively. The Potency result in the experiment with MCC-13 and in the experiment on MCC-26 was “inactive” in each case.
With `OC[C@H]1O[C@@H](Oc2cc(O)cc(C=Cc3ccc(O)cc3)c2)[C@H](O)[C@@H](O)[C@H]1O`, the result in the experiment with CRL-7250 and in the experiment on KB-3-1 was inactive. In addition, the max response in the experiment with HEK293 was -2.18%; in the experiment on HaCat [1], -6.02%; with NIH3T3 it was 2.83%. The Potency entry in the experiment with MCC-13 and in the experiment with MCC-26 was “inactive” in each case.
Consider `O=C(NCc1ccccc1)c1csc(Nc2ccncn2)n1`, for which the results for the Potency with CRL-7250 and in the experiment on HEK293 were 11.8 µM (active) and 5.26 µM (active), respectively. Further, the compound was classed as inactive in the experiment on HaCat [1] and in the experiment on HACAT [2]. Also, the max response with KB-3-1 is 3.38% and -16.6%.
In the case of `O=C(Nc1cc(Cl)cc2c1[nH]c1cnccc12)c1cccnc1`, the max response was -0.841% in the experiment on CRL-7250; 3.08% with HEK293; -0.0712% in the experiment on HaCat [1]; -1.81% in the experiment on KB-3-1; 2.41% in the experiment with NIH3T3. Besides, the Potency result in the experiment on MCC-13 and in the experiment on MCC-26 was “inactive” throughout.
Turning to `O=C(CCc1ccc(O)cc1)c1c(O)cc(O)cc1O[C@@H]1O[C@H](CO)[C@H](O)[C@H](O)[C@H]1O`, the max response in the experiment with CRL-7250 was -9.67%; in the experiment with HEK293, 1.98%; with HaCat [1], -1.37%; with KB-3-1, 1.32%; with NIH3T3, -7.96%. In addition, the Potency entry in the experiment on MCC-13 and in the experiment on MCC-26 was “inactive” throughout.
Regarding `CN1[C@@H]2CCC[C@@H]1CC(NC(=O)c1nn(C)c3ccccc13)C2` (some centres undefined), the max response with CRL-7250 was -0.159%; in the experiment on HEK293 it was -2.4%; with HaCat [1], -5.72%; with KB-3-1, 1.46%; in the experiment on NIH3T3, 0.235%. In addition, the Potency entry in the experiment on MCC-13 and with MCC-26 was “inactive” each time.
Regarding `Cc1nc(N)sc1-c1ccnc(Nc2ccc(N3CCOCC3)cc2)n1`, the Potency in the experiment on CRL-7250 is 9.35 µM (active) and 5.17 µM (active); with HEK293 it was 10.5 µM (active) and 7.31 µM (active); in the experiment with HaCat [1], 18.7 µM (active) and 1.16 µM (active); with KB-3-1, 1.66 µM (active) and 1.64 µM (active); with NIH3T3, 11.8 µM (active) and 1.84 µM (active). Besides, the Potency result in the experiment on MCC-26 was “inactive”.
`CC(C)(C)OC(=O)N[C@H]1CCCCCC=C[C@@H]2C[C@@]2(C(=O)NS(=O)(=O)C2CC2)NC(=O)[C@@H]2C[C@@H](OC(=O)N3Cc4cccc(F)c4C3)CN2C1=O`: the max response with CRL-7250 was -21.2%; with HEK293, 3.03%; in the experiment on HaCat [1] it was -10.7%; in the experiment on KB-3-1, 5.38%; in the experiment on NIH3T3, -0.939%. The Potency result in the experiment with MCC-13 and in the experiment with MCC-26 was “inactive” throughout.
In the case of `NC(CO)(CO)CCc1ccc(Sc2cccc(OCc3ccccc3)c2)cc1Cl`, in the experiment with CRL-7250, the max response is -10.2%. For the same compound, the Potency is 10.5 µM (active) with HEK293, 26400 nM (active) in the experiment with HaCat [1] and 16.6 µM (active) in the experiment with NIH3T3. Moreover, the Potency result with MCC-13 and with MCC-26 was “inactive” in each case.
For `CC(=O)O[C@]1(C(C)=O)CC[C@H]2[C@@H]3C=C(Cl)C4=CC(=O)[C@@H]5C[C@@H]5[C@]4(C)[C@H]3CC[C@@]21C`, the call with PC15 and with PC49 was inactive. Also, the Potency entry with SC27B and with MCC-13 was “inactive” each time. Besides, the max response in the experiment with CRL-7250 is -14.7% and -0.0221%; with HaCat [1] it was 4.62% and -21.2%; in the experiment with KB-3-1, 2.19% and -8.34%; in the experiment with NIH3T3 it was -8.51% and -19.2%. The Potency in the experiment on HEK293 is 13 µM (active).
